# Screening results: PubChem BioAssay, National Center for Advancing Translational Sciences (NCATS)
# Hits are enriched below; roughly 9.2% of the tested compounds scored in any of these assays.
# Rab9 prom act = qHTS Assay for Rab9 Promoter Activators; Potency, µM (highest dose often 9.22 µM), hits mostly activators; AID 485297, 2010; Huh7 Rab9 promoter-luciferase reporter, luminescence, 24 h; 320,000 compounds, 2.8% hits; note: nearly all actives have a fitted effect of over 60% in size
#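 Promoter activation is measured as luciferase luminescence in Huh7 cells stably transfected with a Rab9 promoter–luciferase construct, following 24 h compound exposure at 37 °C and 10 min reagent incubation at ambient temperature.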
# SMN2 splice enh = qHTS Assay for Enhancers of SMN2 Splice Variant Expression | HEK293 SMN2-luciferase splicing reporter, luminescence, 30-36 h | Potency, µM (top dose mostly 46.1 µM), actives largely listed as activators | 210,000 compounds, 2.8% hits | AID 1458, 2008; note: nearly all actives have a fitted effect of over 55% in size
#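 HEK293 cells carry an SMN2 […]–luciferase reporter in which exon 7 inclusion puts luciferase in frame. Cells were plated 10-12 h before compound addition, then incubated 30-36 h at 37C. ONE-Glo luminescence was read; sodium butyrate at 4.5 mM final served as control.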
# FLuc counter = qHTS profiling assay for firefly luciferase inhibitor/activator using purifed enzyme and Km concentrations of substrates (counterscreen for miR-21 project); Luciferin 4-monooxygenase (Photinus pyralis), P08659; purified FLuc, Km substrates, luminescence inhibition; Potency, µM (series often up to 57.5 µM), actives largely listed as inhibitors; 360,000 compounds, 6.9% hits; note: nearly all actives have a fitted effect of over 55% in size
# Target sequence (P08659 whole entry, looked up): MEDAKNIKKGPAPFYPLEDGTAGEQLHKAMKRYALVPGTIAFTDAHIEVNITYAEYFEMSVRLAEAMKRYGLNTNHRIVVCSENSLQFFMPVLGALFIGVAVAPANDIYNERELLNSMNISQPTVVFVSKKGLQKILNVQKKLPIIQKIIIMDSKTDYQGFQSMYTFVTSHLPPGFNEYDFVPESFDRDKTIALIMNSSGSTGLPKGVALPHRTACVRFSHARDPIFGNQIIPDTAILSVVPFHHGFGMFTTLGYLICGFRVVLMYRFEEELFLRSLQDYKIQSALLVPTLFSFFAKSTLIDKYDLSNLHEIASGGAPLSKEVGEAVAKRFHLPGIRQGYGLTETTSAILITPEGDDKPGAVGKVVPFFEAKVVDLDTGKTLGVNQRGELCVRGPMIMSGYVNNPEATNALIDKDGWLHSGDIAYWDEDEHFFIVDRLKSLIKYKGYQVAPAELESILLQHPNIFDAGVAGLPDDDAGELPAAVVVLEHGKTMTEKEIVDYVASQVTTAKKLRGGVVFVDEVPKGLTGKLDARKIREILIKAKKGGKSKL
#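 Purified P. pyralis luciferase (10nM final) with 10uM D-luciferin and 10uM ATP (Km levels) in 50mM Tris acetate pH 7.5, 10mM Mg acetate, 0.01% Tween-20, 0.05% BSA; qHTS 6-point titration, ~60 µM downward; luminescence read.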
# ELG1 repair inh = qHTS screen for small molecules that inhibit ELG1-dependent DNA repair in human embryonic kidney (HEK293T) cells expressing luciferase-tagged ELG1; Potency, µM (titrated, usually from 46.1 µM), hits mostly inhibitors; HEK293T ELG1-luciferase reporter, luminescence, 16 h; DNA damage induced by 5-fluorouridine; AID 504467, 2011; 330,000 compounds, 2.3% hits; note: nearly all actives have a fitted effect of over 55% in size
#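 5-Fluorouridine DNA damage + compound/DMSO, 2,000 cells/well, 16 h, 37 °C/5% CO2. ONE-Glo, 30 min RT, luminescence. Readout = decrease in reporter signal.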
# NPC1 prom act = qHTS Assay for NPC1 Promoter Activators. Huh7 NPC1 promoter luciferase reporter, 24 h. Potency, µM (highest dose often 9.22 µM), usual class: activators. 320,000 compounds, 2.4% hits; note: nearly all actives have a fitted effect of over 60% in size
#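 Stable NPC1-promoter luciferase Huh7 line; cpd (DMSO) 24 h, 37 °C, 5% CO2; Amplite luciferase reagent 10 min RT; luminescence readout. qHTS format.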
# ELG1 genotoxic = qHTS screen for small molecules that induce genotoxicity in human embryonic kidney (HEK293T) cells expressing luciferase-tagged ELG1; HEK293T ELG1-luciferase reporter, luminescence, 16 h; Potency, µM (doses to about 46 µM), actives largely listed as activators; 330,000 compounds, 1.3% hits; AID 504466, 2011; note: nearly all actives have a fitted effect of over 60% in size
#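 After overnight (16 hr) compound treatment at 37 °C, ELG1-luciferase HEK293T cells were lysed with ONE-Glo; luminescence quantified 30 min later at room temperature.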
# ELG1 FLuc counter = qHTS screen for small molecules that inhibit ELG1-dependent DNA repair: Hit Confirmation in Cell-Based Luciferin Assay; Potency, µM (top dose mostly 46.1 µM), actives largely listed as inhibitors; shares compounds with ELG1 repair inh; cell-free firefly luciferase luminescence counter-screen, ViewLux; 350 compounds, 3% hits; AID 624247, 2012
# ELG1 Luc conf = HTS assay for small molecules that inhibit ELG1-dependent DNA repair in human embryonic kidney (HEK293T) cells expressing luciferase-tagged ELG1: Hit Confirmation; shares compounds with ELG1 repair inh; HEK293T ELG1-luciferase levels, luminescence; cells co-treated with 5-fluorouridine; Potency, µM (doses to about 46.1 µM), actives largely listed as inhibitors; 670 compounds, 68% hits; AID 624248, 2012; note: nearly all actives have a fitted effect of over 55% in size
# ELG1-Luc MMS = MMS-stimulated human ELG1 repair inhibition, confirmed. HEK293T luciferase-tagged ELG1 level, MMS stimulated. AID 624249. Potency, µM (top dose mostly 46.1 µM), most hits filed as inhibitors. 670 compounds, 53% hits. shares compounds with ELG1 repair inh; note: nearly all actives have a fitted effect of over 60% in size
# ELG1 5-FU = qHTS screen for small molecules that inhibit ELG1-dependent DNA repair: Hit Confirmation with 5FU Viability; shares compounds with ELG1 repair inh; cell viability with 5-FU, ELG1-dependent repair; Potency, µM (highest dose often 46.1 µM), hits mostly cytotoxic; 670 tested, under 10 active; AID 624250, 2012;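 note: ELG1-luc HEK293T cells cotreated with 5-fluorouridine at 10 µM final; viability measured 16 h after compound addition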
# ELG1 MMS viab = qHTS screen for small molecules that inhibit ELG1-dependent DNA repair: Hit Confirmation with MMS Viability. shares compounds with ELG1 repair inh. Cell viability with MMS, ELG1-dependent DNA repair. Potency, µM (doses to about 46.1 µM), hits mostly cytotoxic. 670 compounds, 33% hits. AID 624251, 2012;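 note: ELG1-luc HEK293T cells co-treated with 10 µM MMS; viability read 16 h after compound addition; nearly all actives have a fitted effect of over 60% in size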
# ELG1 unstim viab = qHTS screen for small molecules that inhibit ELG1-dependent DNA repair: Hit Confirmation with Unstimulated Viability Assay; shares compounds with ELG1 repair inh; cell viability counter-screen, unstimulated, luminescence; Potency, µM (top dose mostly 45.9 µM), most hits filed as cytotoxic; 900 compounds, 8% hits;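 note: compound exposure lasted 16 hours before reading; nearly all actives have a fitted effect of over 55% in size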
# FLuc biochem = qHTS screen for small molecules that inhibit ELG1-dependent DNA repair: Hit Confirmation in Biochemical Luciferin Assay; shares compounds with ELG1 repair inh; purified firefly luciferase, luminescence counter-screen; Potency, µM (titrated, usually from 57.5 µM), most hits filed as inhibitors; 350 compounds, 10% hits; AID 624253, 2012
# A number is an active result; n = inactive; u = inconclusive; x = no result given; [ ] = remark or other dose. Calls come from the whole dose curve; as a rule, active = well fitted curve in the direction sought with a large enough effect; inconclusive = small, poorly fitted or top-dose-only effect, or another doubt; inactive = no such curve, though single readings can be large; an effect the other way counts as inactive or inconclusive.
SMILES,Rab9 prom act,SMN2 splice enh,FLuc counter,ELG1 repair inh,NPC1 prom act,ELG1 genotoxic,ELG1 FLuc counter,ELG1 unstim viab,FLuc biochem,others
Cc1nc2c(c(C)nn2-c2ccccc2)c(C)c1CCC(=O)Nc1ccc(CN2CCCC2)cc1,n,x,n,n,n,n,x,x,x,
CN(C)c1ccc(N=Nc2ccc(/C=C/c3ccnc4ccccc34)cc2)cc1,x,x,x,x,x,x,x,u,x,
COc1ccc2sc3c(=O)[nH]c4ccccc4c3c2c1,n,n,n,0.82µM,n,n,n,n,n,ELG1 Luc conf=2µM;ELG1-Luc MMS=1.6µM;ELG1 5-FU=n;ELG1 MMS viab=n
CC(=O)c1cc(F)ccc1OCC(=O)Nc1ccc2c(c1)OCO2,x,x,x,u,x,u,x,n,x,
COc1ccc(-c2cccc(-c3cc(=O)oc4cc(OC)cc(OC)c34)c2)cc1,x,x,x,u,x,n,x,x,x,
CCCC(=O)Oc1ccc2[nH]c(C(=O)c3cc4ccccc4[nH]3)cc2c1,x,x,x,x,x,x,x,n,x,
CCC[N+]1(CC#CCC(c2ccccc2)c2ccccc2)CCCCC1,n,x,n,2.3µM,n,n,x,u,x,ELG1 Luc conf=u;ELG1-Luc MMS=2.2µM;ELG1 5-FU=n;ELG1 MMS viab=2.8µM
CC(=O)Nc1ccc2nc(NC(=O)CS(=O)(=O)c3ccccc3)sc2c1,n,x,u,n,n,n,x,x,x,
CC1(C)Cc2c(c(N3CCOCC3)nc3snc(Br)c23)CO1,n,n,n,16µM,n,n,n,n,n,ELG1 Luc conf=13µM;ELG1-Luc MMS=u;ELG1 5-FU=u;ELG1 MMS viab=n
CCc1cc(C(=O)Cc2nc3ccccc3[nH]2)c(O)cc1O,n,n,u,u,n,u,x,x,x,
CCCNC(=O)COC(=O)c1cc(-c2ccc(OC)cc2)nc2ccccc12,n,n,u,n,n,n,x,x,x,
